In PubChem BioAssay AID493056 (National Center for Advancing Translational Sciences (NCATS), 2011):
Among all 360,000 compounds or so, about 2,400 (0.67%) were called active. The sample holds actives, similar compounds and a random draw of the others, so the mix is not that of the screen. Values without a mark were called inactive. Cut-off read from the data, not from the text of the source: active = enhancement above about 30%; inactive = the rest.

target: Thyrotropin-releasing hormone receptor (Homo sapiens) (UniProt P34981); assay: qHTS for Small Molecule Agonists and Allosteric Enhancers of Human TRH Receptor: Primary Screen for Enhancers; settings: TRHR cells, fluo-8 calcium fluorescence, EC20 TRH enhancement; at 2 µM; stronger effect = higher value; note: 0% is about no effect
In short: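 Enhancer read-out: after compound pinning and an initial kinetic agonist-mode read, an EC20 of TRH (10 nM final) was injected and fluo-8 calcium signal (Ex 480/Em 530) followed at 1 s/cycle for 100 cycles in TRHR-expressing cells.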

Thyrotropin-releasing hormone receptor (Homo sapiens), sequence (P34981 whole entry, looked up): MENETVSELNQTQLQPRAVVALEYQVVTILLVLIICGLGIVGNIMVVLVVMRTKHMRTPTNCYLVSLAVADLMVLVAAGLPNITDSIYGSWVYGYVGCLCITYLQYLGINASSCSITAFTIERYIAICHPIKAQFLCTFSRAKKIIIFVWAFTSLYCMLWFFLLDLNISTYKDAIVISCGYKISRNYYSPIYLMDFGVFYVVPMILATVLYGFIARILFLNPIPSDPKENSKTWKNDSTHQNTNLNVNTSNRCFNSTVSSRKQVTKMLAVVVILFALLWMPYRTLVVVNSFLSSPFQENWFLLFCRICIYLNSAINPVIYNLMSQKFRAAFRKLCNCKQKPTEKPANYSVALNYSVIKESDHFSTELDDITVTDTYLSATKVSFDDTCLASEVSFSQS

Structure (SMILES)	enhancement
CCOC(=O)C1=C(O)/C(=C/c2cc(C)n(-c3ccccc3)c2C)N=C1C	43.5% (active)
COc1cccc(CN(C)CC(=O)Nc2sc3c(c2C#N)CCC3)c1	40.2% (active)
Cc1cccc(OCC(=O)N(Cc2ccc(C(C)C)cc2)Cc2ccco2)c1C	3.9%
O=C(NCCc1csc(-c2ccc(C(F)(F)F)cc2)n1)C(=O)Nc1ccc(F)c(Cl)c1	0.606%
Oc1c(Br)cccc1/C=N/Nc1c(F)c(F)c(F)c(F)c1F	35.3% (active)
COc1cc(Cl)c(NC(=O)C(NS(=O)(=O)c2cccs2)C(C)C)c(OC)c1 (stereo not drawn)	8.88%
O=C(CNC(=O)c1ccc(Cl)cc1Cl)NCC(=O)Nc1ccccc1N1CCOCC1	31.1% (active)
C/C(=N\NC(=O)Cc1ccccc1[N+](=O)[O-])c1cccnc1	2.77%
Cc1ccccc1OCc1ccc(-c2nc(C#N)c(N3CCCCC3)o2)o1	0.624%
COc1ccc(NC(=O)CSc2nc(C)cs2)cc1	33.7% (active)
COc1ccc(N(C(=O)CNC(=O)c2ccco2)C(C(=O)NCC2CCCO2)c2ccccc2)cc1Cl (stereo not drawn)	-16.4%
Cc1ccc(-c2cnc(NCc3ccc(C(C)C)cc3)n2C)cc1	2.38%
O=C1NC(c2cc3c(cc2Cl)OCO3)Oc2ccccc21 (stereo not drawn)	5.25%
CCCn1c2ccccc2c2cnn(CC(=O)NCCCOC(C)C)c(=O)c21	10.8%
Cc1ccc(NC(=O)CCCn2c(=O)c3cccn3c3ccccc32)cc1Cl	1.3%
CCCOc1ccc(Cc2c(O)nc(SC)[nH]c2=O)cc1C	40.1% (active)
CC(C)Cn1c(C2CC(=O)N(c3ccccc3Cl)C2)nc2ccccc21 (stereo not drawn)	-0.635%
COc1ccc(CNC(=O)C2=Cc3cccc(OC)c3OC2)cc1OC	-3.7%
COc1ccc(Nc2cc(=O)n(-c3ccccc3)c3c2c(=O)n(C)c(=O)n3C)cc1	-11.6%
Cc1ccc(Cl)c(OCC(=O)N2CCc3ccccc3C2)c1	61.4% (active)
COc1ccc(NC(=O)Cn2c(=O)n(CCC(C)C)c(=O)c3cccnc32)cc1Cl	5.35%
C/C(=N/NC(=O)CN1CCN(S(=O)(=O)c2ccc(Br)cc2)CC1)c1ccncc1	1.09%

Structure (SMILES)	enhancement
CCn1c2ccccc2c2nnc(SCC(=O)O)nc21	-1.5%
COc1ccccc1C(=O)NCc1nnc(SC(C)C(=O)Nc2nccs2)n1C (stereo not drawn)	-2.08%
O=S(=O)(c1ccc2c(c1)OCCO2)N1CCN(S(=O)(=O)c2cc(F)ccc2F)CC1	6.77%
CCOC(=O)/C(C#N)=C\c1c(C)cc(C)c(COC(C)=O)c1C	14.9%
CCC(=O)Nc1c(C(=O)N2CCN(c3ccc(F)cc3)CC2)oc2ccccc12	-8.72%
CCCn1c(C2CCCN2c2nc(-c3ccc(OC)cc3)cs2)nc2ccccc21 (stereo not drawn)	-1.81%
CCCNC(=O)c1ccc(N2CCC3(CC2)CC(c2ccc(Cl)cc2)=NO3)c([N+](=O)[O-])c1	0.894%
CCc1ccc(S(=O)(=O)Nc2ccc(C)c(NS(C)(=O)=O)c2)cc1	2.33%
CCOC(=O)CSc1nccc(N(C)C)c1C#N	36.1% (active)
COc1ccccc1-c1nnc(SCC(N)=O)o1	0.976%
CCC(=O)N1CCc2cc(S(=O)(=O)NC(C(=O)NCCc3ccc(C)cc3)C(C)C)ccc21 (stereo not drawn)	18.2%
C/C(=N/OC(=O)c1ccc(Br)cc1)c1ccc(C)cc1	61.7% (active)
O=C(Nc1nnc(C2CC(=O)N(c3ccc(Cl)cc3)C2)s1)c1ccco1 (stereo not drawn)	-3.65%
CC1=C(C)CC(C(=O)NC(C)CCc2ccccc2)C(C(=O)O)C1 (stereo not drawn)	46.8% (active)
O=C(CSc1ncc(CO)n1Cc1ccc(F)cc1)NCc1ccco1	-2.31%
Cn1c(C(=O)N2CCCC(C(=O)NCc3ccccc3)C2)cc2sccc21 (stereo not drawn)	4.18%
COc1ccc(NC(=O)CC2COc3ccccc3O2)c(OC)c1 (stereo not drawn)	-4.66%
CCc1ccc(S(=O)(=O)N/N=C\c2ccc([N+](=O)[O-])o2)cc1	49.5% (active)
Cc1nnc(N2CCCC(C(=O)NCCN(C)C)C2)c2nn(-c3ccccc3)c(C)c12 (stereo not drawn)	1.94%
CCOc1ccccc1CNC(=O)c1ccc(-n2c(C)cc3c2CCC(C)C3)cc1 (stereo not drawn)	-0.716%
CC1=NCCN1S(=O)(=O)c1cccc([N+](=O)[O-])c1	18.4%
O=c1[nH]n2c(=O)c3c([nH]c2c1N=Nc1ccccc1)CCC3	31.1% (active)

Structure (SMILES)	enhancement
CCOc1ccc(C(=O)c2cn(Cc3ccccc3OC)c3ccc(F)cc3c2=O)cc1	-0.366%
CCC(C)NC(=O)c1ccc(N2CCC3(CC2)OCCO3)c([N+](=O)[O-])c1 (stereo not drawn)	-9.06%
COc1ccc(-n2nc(C(=O)NCCc3ccc(Cl)cc3)c3c4ccccc4n(C)c3c2=O)cc1Cl	-3.1%
O=C(Nc1nnc(-c2ccc(Cl)cc2)o1)c1ccccc1Br	1.12%
CCS(=O)(=O)c1nc(S(=O)(=O)c2ccc(C)cc2)c(NCc2ccc(Cl)cc2)s1	0.719%
Cc1ccc(N2CCN(S(=O)(=O)c3ccc(F)cc3)CC2)c(C)c1	32% (active)
COc1ccc(Cl)cc1NC(=O)C(C)Sc1nc2c(c(=O)[nH]1)CCCC2 (stereo not drawn)	0.18%
Cc1c(C(=O)N(C)C)sc2c1c(=O)n(-c1ccc(F)cc1)c(=O)n2CC(=O)N(C)c1ccccc1	-2.28%
CCOC(=O)c1c(NC(=O)Cc2coc3ccc(CC)cc23)sc2c1CCC2	-3.01%
O=C(NCCc1ccccc1)C1CC1	-3.66%
CC(C)Cn1c(N)c(C(=O)COC(=O)CN2C(=O)C3CC=CCC3C2=O)c(=O)n(C)c1=O (stereo not drawn)	0.142%
COc1ccc(NC(=O)C2CCN(c3ccc(Sc4ccc(C)cc4)nn3)CC2)c(OC)c1	7.96%
CC1(C)Cc2c(C#N)c(SCc3nc4ccccc4[nH]3)nc(N3CCOCC3)c2CO1	34.4% (active)
COc1cc(OC)c(NC(=O)Cc2ccc(-n3c(C)nc4cccnc43)cc2)cc1Cl	9.81%
CC(NC(=O)COc1ccccc1)C(=O)NC1=NCCS1 (stereo not drawn)	1.42%
COC(=O)c1ccc(CNC(=O)C2CCC(=O)N(Cc3cccc(F)c3)C2)cc1 (stereo not drawn)	-7.88%
Cc1ccc(C)c(OCC(=O)Nc2sc3c(c2C#N)CCCC3)c1C	0.637%
C/C(=N\NC(=O)c1cccc([N+](=O)[O-])c1)c1cccnc1	3.55%
O=c1c(=O)n(Cc2c(F)cccc2Cl)ccn1Cc1ccccc1	6.97%
Cc1ccc(Oc2c(C(F)(F)F)oc3c(CN4CCCCC4)c(O)ccc3c2=O)cc1	0.578%
CCCC(=O)Nc1ccc(NC(=O)c2sc3ccccc3c2Cl)cc1	-1.06%
CC(=O)N1CCN(C(=O)c2cc(-c3ccc(Cl)s3)nc3ccccc23)CC1	2.16%

Structure (SMILES)	enhancement
COc1cccc(CN(C)CC(=O)Nc2ccccc2C(=O)Nc2ccccc2)c1	2%
Cc1cc(C)cc(NS(=O)(=O)c2ccc(-c3cc(C)no3)s2)c1	-5.49%
CCC(CC)c1nnc(NC(=O)c2nn(C)c(=O)c3ccccc23)s1	6.49%
Cc1ccc(CN(C(=O)COc2ccc(Cl)cc2C)C2CCS(=O)(=O)C2)o1 (stereo not drawn)	1.47%
COc1ccc(NC(=O)c2sc3nc(-c4cc5cccc(OC)c5oc4=O)[nH]c(=O)c3c2C)cc1	8.15%
CCN1CCN(C(=O)C2(NC(=O)Nc3cccc(F)c3)CCCCC2)CC1	1.28%
CCOCCCNC(=O)c1c(NC(=O)c2nc(SC)ncc2Cl)sc2c1CCCC2	6.4%
CN(C(=O)CSc1nnc(Nc2ccccc2)s1)C1CCS(=O)(=O)C1 (stereo not drawn)	51.4% (active)
CCCn1c2ccccc2c2cnn(CC(=O)NCC3CCN(Cc4ccc(C)cc4)CC3)c(=O)c21	1.43%
O=c1[nH]oc(O)c1-c1ncc(C(F)(F)F)cc1Cl	0.0064%
CCCCN(CC)CCCNC(=O)c1nn(C)c2c1CSc1ccccc1-2	-0.263%
CCc1ccccc1NC(=O)CSc1nc(C)c(C(=O)Nc2ccccc2)c(-c2ccc(Cl)cc2)c1C#N	-0.268%
CCOC(OCC)c1ccc(/C=C\c2nccc(N)n2)cc1	30% (active)
Cc1cc(C)n(S(=O)(=O)c2cccc([N+](=O)[O-])c2)n1	-7.84%
Cc1cc(-c2ccc(C)c(S(=O)(=O)N3c4ccccc4CC3C)c2)on1 (stereo not drawn)	0.217%
COc1ccc(OC)c(NC(=O)Cn2c(=O)n(Cc3ccccc3)c(=O)c3ccccc32)c1	-7.19%
O=C(Nc1ncccn1)c1cccs1	35.8% (active)
CCOc1ccc(C(NC(=O)c2cc(OC)c(OC)c(OC)c2)c2cc(Cl)c3cccnc3c2O)cc1 (stereo not drawn)	8.01%
Cc1cc(N)n2nc(-c3ccc(C(C)(C)C)cc3)cc2n1	1.1%
COc1ccc(OCc2n[nH]c(=S)n2N)cc1	41.1% (active)
CN(CC(=O)Nc1ccccc1F)S(=O)(=O)c1ccc2c(c1)c(=O)n(C)c(=O)n2C	-1.52%
Cc1nn(Cc2ccccc2)c(C)c1C(=O)NCCCN1CCCC1=O	8.55%
